Laboratory results as given in ChEMBL document CHEMBL1157539, “Thousands of chemical starting points for antimalarial lead identification” (Nature, 2010).

How the values were obtained:
Format in all cases: functional
[1] = system: Plasmodium falciparum; assay: GSK_TCMDC: Inhibition of Plasmodium falciparum 3D7 in whole red blood cells, using parasite LDH activity as an index of growth. Test compounds present at 2uM
[2] = system: Plasmodium falciparum; assay: GSK_TCMDC: Inhibition of Plasmodium falciparum Dd2 in whole red blood cells, using parasite LDH activity as an index of growth. Test compounds present at 2uM
[3] = system: HepG2; assay: GSK_TCMDC: Percent inhibition of human HepG2 cell line. Test compounds present at 10uM.

Compound | Inhibition [1] [%] | Inhibition [2] [%] | Inhibition [3] [%]
COc1cccc(COCC(O)CN(CCc2ccccn2)C(=O)c2ccccc2F)c1 (stereo not given) | 97 | 30 | 61
CCc1n[nH]c(C(=O)NC2CCN(CC3(c4ccc(OC)cc4)CCCCC3)CC2)c1C | 90 | 90 | 2
CN1CCN(c2cc(NC(=O)c3ccc(-c4ccc(C#N)cc4)cc3)ccc2Cl)CC1 | 100 | 94 | 29
N#Cc1ccc(C(=O)Nc2ccc(Cl)c(N3CCN(CCc4ccccc4)CC3)c2)cc1.O=C(O)C(F)(F)F | 90 | 35 | 5
COc1cccc(NC(=O)[C@H](C)n2c(=O)[nH]c3ccccc3c2=O)c1 | 100 | 92 | 8
CCn1c(-c2nonc2N)nc2c(-c3cccc(NC(=O)Nc4ccccc4Cl)c3)ncc(OCCCN)c21.O=C(O)C(F)(F)F | 99 | 74 | 2
CC(C)(C)c1ccc(CNC(=O)COc2ccc(-c3nnc(-c4cccc([N+](=O)[O-])c4)o3)cc2[N+](=O)[O-])cc1 | 93 | 25 | 10
O=C1COc2ccc(CNC3CCC(O)(CCc4ccnc5cc6c(cc45)OCCO6)CC3)nc2N1 (stereo not given) | 92 | 0 | 0
Cc1nc(N/C(N)=N/C(=O)NC2CCCCC2)nc2ccccc12 | 95 | 99 | 21
Cc1cc(NCCC(=O)NCCOc2ccccc2)nc(Nc2ccccc2)n1.O=C(O)C(F)(F)F | 94 | 55 | 26
